For some assays here: Measured potencies and affinities stand elsewhere.
Legend:
Design in all cases: scale not given: direction of the effect not stated beside the values
[1] = target: Protein translocase subunit SecA (Escherichia coli (strain K12)) (UniProt P10408); test: Assay to Identify E. coli SecA ATPase Inhibitors; type: functional; details: 30 µM
[2] = target: T1, Ubiquitin-activating enzyme e1, putative (Leishmania donovani (strain BPK282A1)) (UniProt E9BSI1); test: Leishmania donovani Ubiquitin Activating Enzyme (LdE1); type: functional; details: 30 µM
T1 sequence (whole entry): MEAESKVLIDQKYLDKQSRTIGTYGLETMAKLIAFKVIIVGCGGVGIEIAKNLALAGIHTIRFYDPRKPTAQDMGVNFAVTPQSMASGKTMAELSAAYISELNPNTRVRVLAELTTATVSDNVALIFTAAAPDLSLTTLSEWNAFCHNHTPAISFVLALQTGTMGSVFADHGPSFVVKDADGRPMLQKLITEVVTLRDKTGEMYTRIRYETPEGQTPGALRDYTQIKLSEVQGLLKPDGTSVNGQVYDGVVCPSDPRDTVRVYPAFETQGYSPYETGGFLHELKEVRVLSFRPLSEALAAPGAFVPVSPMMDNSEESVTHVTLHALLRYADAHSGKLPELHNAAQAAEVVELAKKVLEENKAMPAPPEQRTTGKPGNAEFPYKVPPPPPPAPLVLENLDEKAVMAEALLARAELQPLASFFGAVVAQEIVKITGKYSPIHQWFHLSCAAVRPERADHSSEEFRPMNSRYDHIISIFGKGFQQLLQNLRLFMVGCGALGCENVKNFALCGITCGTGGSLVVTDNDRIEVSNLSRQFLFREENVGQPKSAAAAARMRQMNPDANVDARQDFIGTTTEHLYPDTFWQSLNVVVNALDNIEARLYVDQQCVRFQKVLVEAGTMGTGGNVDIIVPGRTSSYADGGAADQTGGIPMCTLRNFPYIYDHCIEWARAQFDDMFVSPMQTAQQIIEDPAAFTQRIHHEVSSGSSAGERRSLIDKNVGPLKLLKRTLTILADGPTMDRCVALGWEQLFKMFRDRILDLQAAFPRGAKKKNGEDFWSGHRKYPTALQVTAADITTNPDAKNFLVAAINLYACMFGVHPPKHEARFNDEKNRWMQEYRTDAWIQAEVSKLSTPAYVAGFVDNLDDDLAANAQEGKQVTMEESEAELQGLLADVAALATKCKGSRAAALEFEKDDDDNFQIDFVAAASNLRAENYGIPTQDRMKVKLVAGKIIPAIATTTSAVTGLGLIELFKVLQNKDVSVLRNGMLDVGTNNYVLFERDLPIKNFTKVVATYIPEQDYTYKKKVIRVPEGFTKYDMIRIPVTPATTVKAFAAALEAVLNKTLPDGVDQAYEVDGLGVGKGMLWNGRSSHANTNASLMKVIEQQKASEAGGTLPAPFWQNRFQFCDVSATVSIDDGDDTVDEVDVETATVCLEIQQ

[3] = target: AMP-activated protein kinase, AMPK (Homo sapiens) (UniProt P54646+O43741+P54619+Q9UGJ0+Q9Y478+Q13131+Q9UGI9); test: AMP-dependent Kinase enzyme assay. An in vitro enzyme assay that detects ADP turnover that is directly proportional to AMPK activity. This uses naive AMPK that is activated during the assay with MK-8722; type: functional; details: 30 µM
[4] = target: Sialic acid-binding Ig-like lectin 9 (Homo sapiens) (UniProt Q9Y336); test: Hs-Siglec9 ALPHAscreen SOP 20170721; details: 10 µM
Trypanosoma cruzi = test: Trypanosoma cruzi phosphomannomutase and mannose-1-phosphate guanylyltransferase assay; type: functional; details: 10 µM
[5] = target: T2, Arginase-2, mitochondrial (Homo sapiens) (UniProt P78540); test: in vitro enzyme assay to detect the production of urea directly proportional to the activity of Arginase II; type: functional; details: 33.3 µM; also: in the data most compounds retested in dose-response had high values
T2 sequence (whole entry): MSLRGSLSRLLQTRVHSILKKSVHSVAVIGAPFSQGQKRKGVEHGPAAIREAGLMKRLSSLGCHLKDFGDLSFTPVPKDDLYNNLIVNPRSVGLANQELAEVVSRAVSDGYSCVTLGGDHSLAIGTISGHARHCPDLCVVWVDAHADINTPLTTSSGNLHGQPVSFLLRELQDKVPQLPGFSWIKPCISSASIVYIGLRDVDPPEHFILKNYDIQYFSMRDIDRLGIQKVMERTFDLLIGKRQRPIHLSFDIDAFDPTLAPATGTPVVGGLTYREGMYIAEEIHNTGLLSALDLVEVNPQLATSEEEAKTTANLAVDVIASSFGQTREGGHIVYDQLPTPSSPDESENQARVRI

[6] = target: T3, Proteasome subunit beta (Trypanosoma cruzi) (UniProt O96673); test: Trypanosoma cruzi proteasome chymotrypsin-like activity (TcProtChymo) assay.; also: in the data most compounds retested in dose-response had high values; type: functional; details: 9.37 µM
T3 sequence (whole entry): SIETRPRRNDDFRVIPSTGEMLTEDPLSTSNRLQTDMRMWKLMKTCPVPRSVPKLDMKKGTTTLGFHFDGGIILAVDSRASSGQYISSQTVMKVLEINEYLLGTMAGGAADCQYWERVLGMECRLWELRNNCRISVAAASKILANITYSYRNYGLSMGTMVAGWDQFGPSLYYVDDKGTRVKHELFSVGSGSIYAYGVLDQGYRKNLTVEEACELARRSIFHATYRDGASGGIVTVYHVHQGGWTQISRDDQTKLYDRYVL

Homo sapiens = organism: Homo sapiens; test: To identify inhibition of the IFN signalling (Jak-Stat) pathway via expression of an eGFP reporter gene under the control of an IFN-stimulated response element (ISRE) containing MxA promoter.; type: functional; details: 30 µM
[7] = target: T4, Tyrosyl-tRNA synthetase, putative (Trypanosoma cruzi (strain CL Brener)) (UniProt Q4DSP6); test: Trypanosoma cruzi tyrosyl tRNA synthetase (TcYRS) _High Tyrosine SOP; type: functional; details: 30 µM; also: in the data most compounds retested in dose-response had high values
T4 sequence (whole entry): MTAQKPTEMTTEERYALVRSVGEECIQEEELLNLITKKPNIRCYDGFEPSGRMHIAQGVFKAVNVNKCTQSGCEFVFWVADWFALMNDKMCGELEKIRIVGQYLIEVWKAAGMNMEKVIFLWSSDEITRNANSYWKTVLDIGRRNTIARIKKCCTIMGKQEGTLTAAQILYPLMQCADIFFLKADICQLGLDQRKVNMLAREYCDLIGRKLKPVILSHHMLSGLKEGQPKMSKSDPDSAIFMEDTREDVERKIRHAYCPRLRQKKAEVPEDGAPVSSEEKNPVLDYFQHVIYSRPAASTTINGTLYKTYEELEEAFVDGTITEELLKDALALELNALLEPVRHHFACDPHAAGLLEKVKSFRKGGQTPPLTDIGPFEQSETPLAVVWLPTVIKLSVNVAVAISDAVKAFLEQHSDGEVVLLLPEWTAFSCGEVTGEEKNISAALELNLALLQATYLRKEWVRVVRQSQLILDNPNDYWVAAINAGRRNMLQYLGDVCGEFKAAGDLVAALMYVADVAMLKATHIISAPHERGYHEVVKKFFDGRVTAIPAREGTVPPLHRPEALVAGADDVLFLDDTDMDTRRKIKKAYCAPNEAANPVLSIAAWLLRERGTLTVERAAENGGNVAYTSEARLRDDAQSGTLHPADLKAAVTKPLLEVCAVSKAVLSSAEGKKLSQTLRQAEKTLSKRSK

[8] = target: T4, Tyrosyl-tRNA synthetase, putative (Trypanosoma cruzi (strain CL Brener)); test: Trypanosoma cruzi tyrosyl tRNA synthetase (TcYRS) SOP; type: functional; details: 30 µM
[9] = target: Chromo domain-containing protein 1 (Saccharomyces cerevisiae (strain ATCC 204508 / S288c) (Baker's yeast)) (UniProt P32657); test: ScCHD-1 Enzyme Inhibition Assay; type: functional; details: 30 µM; also: in the data most compounds retested in dose-response had high values
Sequence of Chromo domain-containing protein 1 (Saccharomyces cerevisiae (strain ATCC 204508 / S288c) (Baker's yeast)) (P32657 whole entry, the tested form may be a part): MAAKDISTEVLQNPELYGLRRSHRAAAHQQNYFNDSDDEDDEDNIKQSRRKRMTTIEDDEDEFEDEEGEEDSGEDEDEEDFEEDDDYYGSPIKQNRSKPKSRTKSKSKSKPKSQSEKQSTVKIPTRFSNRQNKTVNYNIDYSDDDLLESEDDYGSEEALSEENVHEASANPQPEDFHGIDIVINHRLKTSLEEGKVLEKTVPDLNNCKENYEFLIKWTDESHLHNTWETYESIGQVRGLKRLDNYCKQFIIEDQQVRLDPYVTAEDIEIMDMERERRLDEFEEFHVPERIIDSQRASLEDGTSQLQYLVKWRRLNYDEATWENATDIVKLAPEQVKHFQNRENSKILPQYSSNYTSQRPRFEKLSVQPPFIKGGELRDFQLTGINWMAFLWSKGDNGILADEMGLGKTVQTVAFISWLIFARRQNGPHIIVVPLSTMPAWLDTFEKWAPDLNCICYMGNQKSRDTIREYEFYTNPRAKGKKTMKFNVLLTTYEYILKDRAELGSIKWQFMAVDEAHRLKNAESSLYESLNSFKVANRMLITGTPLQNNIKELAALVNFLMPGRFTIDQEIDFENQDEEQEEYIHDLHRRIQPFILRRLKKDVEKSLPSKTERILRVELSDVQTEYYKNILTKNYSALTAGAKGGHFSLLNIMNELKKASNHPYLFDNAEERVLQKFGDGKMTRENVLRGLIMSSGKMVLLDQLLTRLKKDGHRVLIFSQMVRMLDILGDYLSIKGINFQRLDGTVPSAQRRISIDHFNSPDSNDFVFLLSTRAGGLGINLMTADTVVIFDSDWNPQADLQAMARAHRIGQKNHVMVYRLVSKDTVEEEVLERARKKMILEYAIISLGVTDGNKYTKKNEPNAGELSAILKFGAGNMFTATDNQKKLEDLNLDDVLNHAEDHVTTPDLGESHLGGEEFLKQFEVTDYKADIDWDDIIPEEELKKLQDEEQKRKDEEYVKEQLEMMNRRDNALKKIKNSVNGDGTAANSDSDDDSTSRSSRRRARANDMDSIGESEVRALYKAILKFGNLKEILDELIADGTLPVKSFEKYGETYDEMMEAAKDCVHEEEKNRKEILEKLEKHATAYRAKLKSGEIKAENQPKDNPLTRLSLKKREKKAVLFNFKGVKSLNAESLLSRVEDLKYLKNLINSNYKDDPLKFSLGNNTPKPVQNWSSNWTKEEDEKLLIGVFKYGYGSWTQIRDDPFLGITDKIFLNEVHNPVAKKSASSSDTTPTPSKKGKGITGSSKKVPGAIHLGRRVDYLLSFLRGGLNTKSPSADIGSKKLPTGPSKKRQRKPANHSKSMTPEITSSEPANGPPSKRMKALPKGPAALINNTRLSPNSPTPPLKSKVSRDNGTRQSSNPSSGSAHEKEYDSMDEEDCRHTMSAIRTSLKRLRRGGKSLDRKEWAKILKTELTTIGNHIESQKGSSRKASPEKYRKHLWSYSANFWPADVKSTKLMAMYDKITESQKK

Sequence of Protein translocase subunit SecA (Escherichia coli (strain K12)) (P10408 whole entry): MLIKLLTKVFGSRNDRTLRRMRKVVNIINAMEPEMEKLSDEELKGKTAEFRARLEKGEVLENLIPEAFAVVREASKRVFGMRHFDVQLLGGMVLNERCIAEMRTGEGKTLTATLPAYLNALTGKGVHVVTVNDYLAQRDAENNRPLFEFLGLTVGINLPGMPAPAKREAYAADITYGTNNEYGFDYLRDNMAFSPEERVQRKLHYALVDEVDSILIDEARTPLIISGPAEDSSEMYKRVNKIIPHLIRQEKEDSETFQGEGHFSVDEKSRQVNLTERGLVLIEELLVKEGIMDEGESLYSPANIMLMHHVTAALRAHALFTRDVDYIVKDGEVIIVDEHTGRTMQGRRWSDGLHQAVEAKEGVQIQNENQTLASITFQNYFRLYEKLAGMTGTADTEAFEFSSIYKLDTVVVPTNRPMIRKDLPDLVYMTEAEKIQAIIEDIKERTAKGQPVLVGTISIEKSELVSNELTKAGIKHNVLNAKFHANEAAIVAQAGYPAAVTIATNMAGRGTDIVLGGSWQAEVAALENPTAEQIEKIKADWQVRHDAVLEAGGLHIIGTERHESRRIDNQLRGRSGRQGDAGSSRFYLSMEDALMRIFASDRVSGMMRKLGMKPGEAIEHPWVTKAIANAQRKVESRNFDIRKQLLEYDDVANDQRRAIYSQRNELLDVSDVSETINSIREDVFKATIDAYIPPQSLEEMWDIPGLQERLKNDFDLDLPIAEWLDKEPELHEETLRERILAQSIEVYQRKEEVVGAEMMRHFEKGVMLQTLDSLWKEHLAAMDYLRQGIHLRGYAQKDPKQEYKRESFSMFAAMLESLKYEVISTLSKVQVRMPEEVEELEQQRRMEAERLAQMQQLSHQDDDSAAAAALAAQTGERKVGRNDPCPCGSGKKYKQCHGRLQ
Sequence of Sialic acid-binding Ig-like lectin 9 (Homo sapiens) (Q9Y336 whole entry): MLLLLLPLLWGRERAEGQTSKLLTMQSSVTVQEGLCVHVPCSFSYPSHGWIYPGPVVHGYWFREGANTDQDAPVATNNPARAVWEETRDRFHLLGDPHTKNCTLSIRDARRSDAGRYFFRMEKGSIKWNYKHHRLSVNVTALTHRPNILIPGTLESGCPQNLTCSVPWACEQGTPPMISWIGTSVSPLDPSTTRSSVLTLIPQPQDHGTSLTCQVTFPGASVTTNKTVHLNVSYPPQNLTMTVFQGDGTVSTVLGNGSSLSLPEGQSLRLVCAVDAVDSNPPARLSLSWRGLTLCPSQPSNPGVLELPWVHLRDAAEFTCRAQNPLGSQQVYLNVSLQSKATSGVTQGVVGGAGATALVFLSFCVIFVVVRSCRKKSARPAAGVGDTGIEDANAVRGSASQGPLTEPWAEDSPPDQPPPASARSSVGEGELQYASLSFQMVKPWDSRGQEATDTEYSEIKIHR

| SMILES | Percent Effect [1] [%] | Percent Effect [2] [%] | Percent Effect [3] [%] | Percent Effect [4] [%] | Percent Effect (Trypanosoma cruzi) [%] | Percent Effect [5] [%] | Percent Effect [6] [%] | Percent Effect (Homo sapiens) [%] | Percent Effect [7] [%] | Percent Effect [8] [%] | Percent Effect [9] [%] |
| --- | --- | --- | --- | --- | --- | --- | --- | --- | --- | --- | --- |
| CCOc1cccc(C(C)NC(=O)N2CCC(C(N)=O)CC2)c1 (configuration not stated) | -2.51 | 2.7 | -1.93 | 5.06 | -1.93 | -0.952 | 3.97 | 14.3 | 3.7 | 9.76 | -1.95 |
| CN(C)C(=O)N[C@@H]1CN(Cc2ccc3c(c2)OCO3)[C@@H]2CCCO[C@@H]21 | -4.35 | 5.33 | 4.23 | 8.52 | -0.386 | -58.6 | 14.5 | 1.11 | 7.29 | 17.5 | -5.44 |
| COC(=O)c1ccc(N2CCN(CCC#N)C(C)C2)cc1 (configuration not stated) | -7.22 | 10.5 | 3.82 | -3.31 | -8.12 | -0.36 | 4.15 | 5 | 5.42 | 3.7 | 0.577 |
| Cc1cnn(CC2CCCN2Cc2coc(-c3ccccc3)n2)c1 (configuration not stated) | 0.182 | -11 | -9.12 | 16.7 | 6.46 | 1.82 | 1.77 | -7.46 | 3.23 | 5 | -6.56 |
| CC(C)(C#N)C(=O)N1CCCC(c2cc(C(F)(F)F)[nH]n2)C1 (configuration not stated) | -6.75 | 16.2 | -6.25 | 19.3 | 3.44 | -2.03 | 4.85 | 14.8 | 2.97 | 11 | -8.63 |
| Cc1noc(C)c1CN1CCN(CC2CC2)c2ncccc2C1 | -0.988 | 5.33 | -0.194 | -3.6 | -5.71 | 3.5 | 4.49 | 23 | 4.25 | 8.97 | -3.22 |
| CCn1ccnc1CN1CCN(CCOc2cccc(C#N)c2)CC1 | -4.35 | 21.1 | -6.98 | -4.93 | 5.64 | -0.383 | 11.9 | 4.93 | 8.33 | 19.5 | -13 |
| NS(=O)(=O)CCNC(=O)c1ccc(-c2ccc(F)cc2)cc1F | -4.5 | 5.2 | 1.86 | 3.08 | -1.08 | 8.28 | 24.5 | 19.2 | -10.8 | 1.24 | -1.11 |
| CNC(=O)CS(=O)(=O)Cc1coc(-c2ccc(OC)cc2)n1 | -3.22 | 2.7 | -2.86 | -2.16 | -1.35 | -1.91 | 12.8 | 7.16 | 2.65 | -4.88 | -2.91 |
| COCCn1ccc(NC(=O)Nc2ccc(C(N)=O)c(F)c2)n1 | -4.16 | -7.89 | 10.9 | -0.377 | -3.41 | -4.73 | 13.3 | -2.4 | 0 | 0 | 75.5 |
| Cc1cc(C)n(CC2CCCN2CC(=O)NC2CCOCC2)n1 (configuration not stated) | -8.59 | 10.4 | 1.94 | 3.84 | -3.93 | 2.13 | 3.21 | -10 | 1.94 | 9.76 | -3.99 |
| CC(C)c1nc2c(n1C)CCN(CC(=O)Nc1nccs1)C2 | -4.97 | 15.6 | 1.78 | -4.17 | -0.686 | 3.58 | 15.3 | -3.14 | 9.52 | 21.2 | -18 |
| CCS(=O)(=O)N(C)C1CCN(C(=O)c2cccc(Cl)c2)CC1 | -3.98 | 16.2 | -9.5 | 1.05 | 4.3 | 11.2 | 9.38 | -0.31 | 6.93 | 11 | -6.5 |
| COc1ccc(F)cc1S(=O)(=O)NCC(c1cccn1C)N(C)C (configuration not stated) | -3.57 | 8.22 | -1.87 | -2.56 | 0.196 | 3.64 | 11.5 | 7.4 | 7.53 | 20 | -6.57 |
| Cc1cc(S(=O)(=O)N2CCC(S(C)(=O)=O)CC2)ccc1F | -4.08 | 5.2 | 6.02 | 4.37 | -0.493 | 8.39 | -2.96 | 14.6 | 4.23 | 11.5 | -5.25 |
| CC(C)NC(=O)c1nnn(-c2cccc(C(F)(F)F)c2)c1N | -2.18 | -4.17 | -2.65 | -0.424 | 6.51 | -4.86 | 4.04 | 11.5 | 0 | 0 | -1.24 |
| O=C(c1cc(F)ccc1F)C1CCN(C(=O)c2ccc(=O)[nH]n2)CC1 | -2.7 | 13 | 0.316 | 0.809 | -3.43 | 2.32 | 7.52 | 15.8 | 3.81 | 18.8 | -6.34 |
| COc1ccc(CC(=O)N2CCCN(c3ccc(C#N)cc3)CC2)cc1 | -3.96 | -5.26 | 8.87 | -0.428 | -5.75 | -8.28 | 11.8 | -1.35 | -3.19 | 2.6 | -7.99 |
| COc1ccc(COCC(O)CNC(=O)c2cc(C)cc(C)c2)cc1 (configuration not stated) | -3.84 | 13.9 | 0.387 | -0.514 | 0.718 | -4.09 | 9.95 | 9.63 | 4.17 | 17.7 | -15.9 |
| CCn1cc(CN(C)C(=O)c2cccc(CCC(C)(C)O)c2)cn1 | -5.71 | 5.33 | -1.82 | -0.5 | -5.36 | 1.04 | 15 | 9.2 | 7.1 | 6.17 | -6.76 |
| Cc1cc(N2CCC3(CCC(=O)N(CC4CC4)C3)CC2)nc(N)n1 | -4.29 | 5.41 | -2.2 | 5.16 | -0.88 | -1.74 | 8.15 | 7.43 | 9.68 | 8.64 | -3.15 |
| Cc1nn(C)c(C)c1C(C)NC(=O)Nc1cccnc1N1CCCC1 (configuration not stated) | -1.26 | 2.7 | -19.3 | 6.12 | -3.3 | 0 | 0.18 | 15 | -0.493 | 3.7 | -0.951 |
